According to PubChem BioAssay (NCI):
About 83,000 compounds went through this panel and 20% of them were active in at least one assay; those are over-represented in the sample as a whole.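 Testing used 96-well plates and a 48-hour single-concentration exposure. Example: -40 means 40% of the starting cells died.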 A number with no mark means an inactive call. Activity calls are given as the source filed them. How the source made its calls: active means growth percent below 10; inactive means the rest.

Legend:
Test in all cases: NCI-60 one-dose screen, 48 h (100 = growth as untreated, 0 = no growth, -100 = all killed)
Settings in all cases: 10 µM unless noted
NCI-H23 lung = tested on: NCI-H23 lung
NCI-H226 lung = tested on: NCI-H226 lung
NCI-H322M lung = tested on: NCI-H322M lung
HOP-62 NSCLC = tested on: HOP-62 NSCLC
NCI-H460 lung = tested on: NCI-H460 lung
HOP-92 NSCLC = tested on: HOP-92 NSCLC
A549/ATCC NSCLC = tested on: A549/ATCC NSCLC
786-0 renal = tested on: 786-0 renal
COLO 205 colon = tested on: COLO 205 colon
DU-145 prostate = tested on: DU-145 prostate
K-562 leukemia = tested on: K-562 leukemia
MALME-3M melanoma = tested on: MALME-3M melanoma
MDA-MB-231 breast = tested on: MDA-MB-231 breast
SF-268 CNS = tested on: SF-268 CNS
SF-295 CNS = tested on: SF-295 CNS
SF-539 CNS = tested on: SF-539 CNS
M14 melanoma = tested on: M14 melanoma
RXF 393 renal = tested on: RXF 393 renal
UACC-257 melanoma = tested on: UACC-257 melanoma

SMILES	growth (NCI-H23 lung)	growth (NCI-H226 lung)	growth (NCI-H322M lung)	growth (HOP-62 NSCLC)	growth (NCI-H460 lung)	growth (HOP-92 NSCLC)	growth (A549/ATCC NSCLC)	growth (786-0 renal)	growth (COLO 205 colon)	growth (DU-145 prostate)	growth (K-562 leukemia)	growth (MALME-3M melanoma)	growth (MDA-MB-231 breast)	growth (SF-268 CNS)	growth (SF-295 CNS)	growth (SF-539 CNS)	growth (M14 melanoma)	growth (RXF 393 renal)	growth (UACC-257 melanoma)
COc1ccc(C(=O)/C=C/c2ccc(C)cc2)cc1OC	78.3%	74.4%	74.6%	79%	80.9%	52.5%	36.3%	85.3%	82.8%	11.3%	21.1%	101%	90.7%	57.3%	101%	70.3%	99.2%	–	–
CC(=O)c1ccc(NS(=O)(=O)c2ccc([N+](=O)[O-])cc2)cc1	105%	99.4%	121%	87%	114%	83.4%	95.5%	105%	106%	111%	82.1%	115%	88.9%	104%	–	97.8%	107%	104%	105%
Cc1ccc(C2=Nc3c(ccc4c(C)c(C)c(=O)oc34)OC2)cc1	97.4%	101%	90.2%	97.3%	102%	87.1%	99.5%	93.6%	111%	106%	95.4%	104%	105%	108%	94.3%	–	103%	109%	–
COc1cc2c(cc1OC)C(CC1(O)CCCCC1)N(S(=O)(=O)c1ccc(C)cc1)CC2 (stereo unspecified)	29.3% [100 µM]	57.6% [100 µM]	57.8% [100 µM]	79.3% [100 µM]	8.16% [100 µM] (active)	-10.6% [100 µM] (active)	20.9% [100 µM]	29.7% [100 µM]	1.18% [100 µM] (active)	32.3% [100 µM]	10.8% [100 µM]	18.9% [100 µM]	40.8% [100 µM]	26.3% [100 µM]	3.6% [100 µM] (active)	–	13% [100 µM]	48.9% [100 µM]	22.4% [100 µM]
COc1ccc(-c2nnc3c4[nH]cnc4ncn23)c(OC)c1	22.3%	43.5%	32.9%	25.8%	39.4%	52.9%	71.6%	21.3%	32.5%	26.5%	11.5%	37.4%	29%	33%	20.1%	14.6%	10.5%	–	40.6%
O=c1c2ccccc2c2nccn2c2cc(Cl)ccc12	72.6%	155%	129%	71.7%	101%	28.8%	71.7%	91.6%	112%	98.1%	57.7%	159%	126%	91.9%	85.5%	94.2%	110%	–	66.5%
COC(=O)[C@H](CCCCNC(=O)OCc1ccccc1)NC(=O)[C@@H](NC(=O)Nc1cc(C(F)(F)F)cc(C(F)(F)F)c1)C(C)C	-45.6% [100 µM] (active)	39% [100 µM]	19.9% [100 µM]	-84.2% [100 µM] (active)	-23.1% [100 µM] (active)	-69.5% [100 µM] (active)	45.1% [100 µM]	-91.7% [100 µM] (active)	-12.8% [100 µM] (active)	-82.2% [100 µM] (active)	-18.9% [100 µM] (active)	-61.4% [100 µM] (active)	-87.8% [100 µM] (active)	-85% [100 µM] (active)	-65.5% [100 µM] (active)	–	-75.6% [100 µM] (active)	-90.8% [100 µM] (active)	-78.5% [100 µM] (active)
Clc1ccc2nc(CI)c(CI)nc2c1	85.8%	56.4%	83.7%	94.3%	118%	19.3%	96.1%	0.747% (active)	0% (active)	86.1%	-20.1% (active)	74.6%	74.4%	73.7%	88.8%	100%	48.9%	–	86.2%
COc1ccc(NC(=O)[C@@H]2C[C@H]2c2ccccc2)c(C(N)=O)c1	91.3%	101%	94.2%	100%	101%	94.6%	97.5%	106%	106%	105%	71.8%	91%	87.9%	97.9%	100%	99.7%	91.4%	–	92.9%
O=C1CSC(c2ccccc2Cl)N1c1nnc(Cn2nnc3ccccc32)o1 (stereo unspecified)	80.6%	96.1%	80.9%	91.9%	88%	56.8%	59.9%	88.7%	106%	91.8%	69.6%	127%	77.1%	84.2%	–	89%	89.8%	90.1%	94.7%
FC(F)(F)c1ccc(-c2cnc(-c3nn[nH]n3)nc2NC2CCCCCC2)cc1	66% [50 µM]	70.9% [50 µM]	51.1% [50 µM]	63.7% [50 µM]	34.6% [50 µM]	-8.27% [50 µM] (active)	81.1% [50 µM]	49.8% [50 µM]	95% [50 µM]	64% [50 µM]	20% [50 µM]	69.5% [50 µM]	64.1% [50 µM]	47.8% [50 µM]	–	64% [50 µM]	53.2% [50 µM]	88.7% [50 µM]	81.6% [50 µM]
CC1CC=CCC1C1OCC(C)(C)CO1 (stereo unspecified)	108%	99.9%	105%	89.3%	109%	106%	96.7%	97.6%	111%	108%	102%	109%	112%	106%	–	95.5%	101%	103%	97%
COc1ccc(N2CCN(CC(=O)N3CCN(c4nnc(-c5ccc(Cl)cc5)c(-c5ccc(Cl)cc5)n4)CC3)CC2)cc1	81.7%	57.9%	69.3%	93.3%	52.4%	50.3%	-8.6% (active)	60.4%	86%	70.6%	22.3%	81.7%	84.1%	69.8%	53.9%	30.7%	59.8%	–	–
CCOC(=O)C(C(=O)OCC)C1CCCCC1	106%	98.7%	94%	107%	106%	82.4%	96.8%	96.4%	112%	107%	104%	96%	108%	99.1%	–	99.4%	102%	107%	96.3%
COc1ccc2c(=O)c(OC)c(-c3cc(OC)c(OC)c(OC)c3)oc2c1	86.4%	91.3%	89.1%	82.8%	102%	46.5%	44.1%	67.8%	129%	109%	87.1%	113%	84.1%	100%	113%	91.5%	109%	–	–
